Screens deposited in PubChem BioAssay by National Center for Advancing Translational Sciences (NCATS).
Rows were chosen to be rich in hits. Some 10% of all compounds tested hit in one or more screens of this group.
HP1b chromo inh – inhibitors of HP1-beta chromodomain binding to methylated histone tails; P83916; AlphaScreen HP1-beta / biotin-H3K9me3 peptide binding; Potency, µM (highest dose often 114 µM), without a hit: top-dose activity change, negative = inhibition, most hits filed as inhibitors; 390,000 tested, 0.56% active; AID 540317; also: nearly all actives have a fitted effect of over 70% in size
Target sequence (P83916 whole entry, looked up): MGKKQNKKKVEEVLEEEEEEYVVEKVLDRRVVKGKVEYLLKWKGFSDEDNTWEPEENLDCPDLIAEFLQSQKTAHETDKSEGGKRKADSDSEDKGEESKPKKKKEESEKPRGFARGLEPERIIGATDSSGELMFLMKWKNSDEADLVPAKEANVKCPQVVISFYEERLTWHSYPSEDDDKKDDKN
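HP1-beta protein (50 nM final) preincubated 30 min at room temperature with biotinylated H3(1-18)K9me3 peptide (50 nM) in PBS pH 7.4, 0.01% Tween-20, then compound added for 30 min. AlphaScreen streptavidin donor/nickel chelate acceptor beads (10 ug/mL final), 30 min dark, luminescence read.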
G9a inh – G9a (human) methyltransferase inhibition; Q96KQ7; 350,000 tested, 8.8% active; G9a H3K9 monomethylation, AlphaScreen, 2 h; Potency, µM (titrated, usually from 102 µM), for inactives: top-dose activity, negative = inhibition, most hits filed as inhibitors; AID 504332; also: % is scaled to controls: 0 for no effect and ±100 for the full control effect; nearly all actives have a fitted effect of over 75% in size
Target sequence (Q96KQ7 913-1193 limits assumed): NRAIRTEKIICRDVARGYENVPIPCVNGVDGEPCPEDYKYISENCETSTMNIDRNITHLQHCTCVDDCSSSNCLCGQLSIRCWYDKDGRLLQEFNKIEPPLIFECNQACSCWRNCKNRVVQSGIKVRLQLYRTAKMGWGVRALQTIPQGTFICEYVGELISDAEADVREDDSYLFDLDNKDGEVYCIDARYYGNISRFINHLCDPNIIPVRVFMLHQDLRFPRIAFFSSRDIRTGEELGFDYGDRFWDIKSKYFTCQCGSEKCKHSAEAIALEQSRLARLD
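Quantitative HTS format: methyltransferase activity on a biotin-tagged H3K9 peptide is measured by AlphaScreen, using a rabbit anti-monomethyl-H3K9 antibody with streptavidin donor and anti-IgG acceptor beads. Final levels are 20 nM enzyme, 500 nM peptide, 20 uM SAM; 2 h RT.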
GLS inhibitor – glutaminase GLS (human) inhibition | GLS enzymatic activity, qHTS titration | Potency, µM (titrated, usually from 45.5 µM), for the others: at the top dose activity change, negative = inhibition, most hits filed as inhibitors | 410,000 tested, 0.21% active | AID 624170; also: % is scaled to controls: 0 for no effect and ±100 for the full control effect
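Glutamate formation by hKGA was monitored fluorometrically using coupled glutamate oxidase, HRP and Amplex Red. Substrate was added as 1 mM L-glutamine solution; incubation was 30 min at RT after an initial read.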
JMJD2A Tudor inh – JMJD2A Tudor domain (human) inhibition; O75164; AlphaScreen JMJD2A-Tudor / H3K4me3 peptide binding; Potency, µM (doses to about 114 µM), inactives show at the top dose activity change, negative = inhibition, actives largely listed as inhibitors; 390,000 tested, 4.4% active; AID 504339; also: % is scaled to controls: 0 for no effect and ±100 for the full control effect; nearly all actives have a fitted effect of over 50% in size
BAZ2B inh – inhibitors of human BAZ2B bromodomain. 360,000 tested, 4.4% active. AlphaScreen BAZ2B-H3K14Ac peptide displacement. Q9UIF8. Potency, µM (doses to about 114 µM), for the others: at the highest dose activity change, negative = inhibition, hits mostly inhibitors; also: % is scaled to controls: 0 for no effect and ±100 for the full control effect; nearly all actives have a fitted effect of over 60% in size
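AlphaScreen displacement of biotin-H3(5-23)K14Ac peptide (50 nM final) from BAZ2B (50 nM final) in PBS pH 7.4, 0.01% Tween-20; complex preformed 30 min RT, then compounds (top 110 uM) 30 min RT, beads 20 min dark.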
* hit, by the source's call; ? = inconclusive; nt = no result given; ! = not active in a repeat; [ ] = another dose, or the depositor's remark. Calls follow the shape of the dose curve; as a rule, active = well fitted curve in the direction sought with a large enough effect; inconclusive = small, poorly fitted or top-dose-only effect, or another doubt; inactive = no such curve, though single readings can be large; an effect the other way counts as inactive or inconclusive. Potency is read from the fitted curve at half-maximal effect.

SMILES	HP1b chromo inh	G9a inh	GLS inhibitor	JMJD2A Tudor inh	BAZ2B inh
Cc1ccc(C(=O)Nc2ccc(O)cc2C(=O)O)cc1C	3.3%	?	31.6%	?	79.4µM*
CCC(C)Oc1ccc(/C=C/c2[nH]c(=O)[nH]c(=O)c2[N+](=O)[O-])cc1OC (stereo not given)	11.4%	?	?	-19.6%	?
Cc1ccc(-c2nnc(SCC(=O)NCC3CCCO3)n2C)cc1 (stereo not given)	6.6%	-42.3%[59 µM]	7.8%	-8.9%	6.6%
Cc1ccc(-c2cc(C(=O)NN3CCOCC3)c3cc(Br)ccc3n2)o1	16.6%	?	2.2%	-13.1%	-32.7%
CC(C)C[C@H](NC(=O)[C@H](CCCCN)NC(=O)[C@H](CCCNC(=N)N)NC(=O)[C@H](C)NC(=O)[C@H](CO)NC(=O)[C@H](CCCCN)NC(=O)[C@H](CCCNC(=N)N)NC(=O)[C@H](C)NC(=O)CNC(=O)[C@@H](NC(=O)[C@H](Cc1ccccc1)NC(=O)CNC(=O)CNC(=O)[C@@H](N)Cc1ccccc1)[C@H](C)O)C(=O)N[C@@H](C)C(=O)N[C@@H](CC(N)=O)C(=O)N[C@@H](CCC(N)=O)C(=O)O	nt	23.5%[59 µM]	nt	nt	nt
CC(OC(=O)c1ccc(Cl)c(S(N)(=O)=O)c1)C(=O)NCc1ccc2c(c1)OCO2 (stereo not given)	2.5%	?	3.8%	-12.5%	-1.3%
CC(C)CNc1ncnc2c1ncn2[C@H]1CN(C2CCCC2)C[C@@H](CO)O1	nt	nt	4.4%	nt	nt
C=CCOc1ccc(CNc2ccc3[nH]c(=O)[nH]c3c2)cc1	-27.6%	-12.0%	11.2µM*	?	-12.4%
Cc1nn(C)c(C(=O)N/N=C/c2ccc(-c3ccccc3)cc2)c1Cl	23.8%	52.9%	-1.2%	-4.8%	-3.0%
Cc1ccc(-c2cc(C(=O)N/N=C/c3ccc([N+](=O)[O-])o3)c3ccccc3n2)o1	10.1%	44.7µM*	-9.6%	-34.8%	-37.4%
CCN1CCN(c2nc3c(S(=O)(=O)c4ccc(Br)cc4)nnn3c3ccsc23)CC1	62.0%	9.8%[59 µM]	-7.5%	-9.5%	-1.9%
CC1CCc2c(sc(NC(=O)Cc3ccccc3)c2C(=O)Nc2ccc(Cl)cc2)C1 (stereo not given)	42.7%	-0.6%[59 µM]	-3.2%	-10.1%	2.8%
CC[C@@H]1OC(=O)C[C@H](O)[C@@H](C)[C@@H](O[C@H]2O[C@@H](C)[C@H](O[C@@H]3C[C@](C)(O)[C@H](O)[C@@H](C)O3)[C@@H](N(C)C)[C@@H]2O)[C@@H](C=O)C[C@@H](C)C(=O)/C=C/C(C)=C[C@@H]1CO[C@H]1O[C@@H](C)[C@H](O)[C@H](OC)[C@@H]1OC	nt	nt	21.4%	nt	nt
Cc1cc(=O)[nH]c(N/N=C/c2ccccc2Cl)n1	14.9%	39.8µM*	-0.1%	79.4µM*	-1.8%
CCC(CC)c1nnc(NC(=O)c2ccc([N+](=O)[O-])cc2)s1	-0.2%	?	9.3%	-14.2%	-26.4%
CNc1nc(C(=O)O)nc(N2CCOCC2)n1	-15.0%	5.62µM*	0.6%	4.47µM*	11.2µM*
COc1ccc(Nc2nc(-c3cccs3)nc3ccccc23)cc1S(=O)(=O)N1CCOCC1	34.3%	nt	-2.6%	-15.4%[11.4 µM]	nt
O=S(=O)(Nc1ccc(F)c(C(F)(F)F)c1)c1ccc(N2CCCCS2(=O)=O)cc1	66.5%	21.0%[59 µM]	8.0%	-7.9%	11.7%
C/C=C\C=C/C(=O)Nc1cccc(C2=NOC3(C2)C[C@@H](C(N)=O)N(C(=O)/C=C/C=C\C)C3)c1 (stereo not given in full)	?	?	11.2µM*	50.1µM*	79.4µM*
CC(C)(C)NC(=O)NC(=O)CSc1ccc(S(=O)(=O)N2CCCCC2)cn1	42.4%	12.3%[12.7 µM]	0.9%	-22.9%	28.1%
CC[n+]1c(/C=C2\Sc3ccccc3N2C)ccc2cccc(C)c21	?	25.1µM*	-5.4%	-23.0%[57.1 µM]	44.7µM*
O=C(COC(=O)C12CC3CC(CC(O)(C3)C1)C2)NCc1ccco1	22.6%	nt	nt	-24.7%	nt
Cc1nnc(-c2cccc(Br)c2)c2cn(-c3cccc(Br)c3)nc12	23.2%	?	-2.0%	?	56.2µM*
COCCNC(=O)C(c1ccc(F)cc1)N(Cc1cccs1)C(=O)CCC(=O)Nc1ccccn1 (stereo not given)	-9.7%	10.9%	3.8%	-16.2%	9.2%
Cc1c(C(=O)OC2CCCCCC2)[nH]c2c1C(=O)CC(c1ccc(N(C)C)cc1)C2 (stereo not given)	-12.4%	5.1%[59 µM]	-3.4%	?	?
SMILES	HP1b chromo inh	G9a inh	GLS inhibitor	JMJD2A Tudor inh	BAZ2B inh
NC(=O)c1sc2cc(C(F)(F)F)cnc2c1-c1ccccc1	18.9%	nt	-18.2%	-10.0%	-4.1%
O=c1cc(O)c2sc3nc(-c4cccnc4)cc(C(F)(F)F)c3c2[nH]1	-10.4%	?	19.0%	?	56.2µM*
O=C(CCOc1ccccc1)N1CCN(c2ccc(O)cc2)CC1	?	?	11.2µM*	?	?
CC(=O)Nc1ccc(NS(=O)(=O)c2ccc3ccccc3c2)cc1	-9.1%	-3.3%[12.7 µM]	-14.3%	28.2µM*	-6.4%
c1ccc(OCc2nnc3n2N=C(c2ccccc2)CS3)cc1	?	7.94µM*	2.5%	-14.0%[11.4 µM]	nt
CN1CCN(C(=O)CCCN2C(=O)/C(=C/c3ccccc3)SC2=S)CC1	-38.3%	?	-23.4%	?	?
O=C(/C=C/c1ccccc1F)c1cccc([N+](=O)[O-])c1	-1.8%	28.2µM*	-8.7%	?	?
CCn1c(=O)cc(OCC(=O)N2CCN(c3cccc(Cl)c3)CC2)c2ccccc21	13.8%	?	3.0%	5.1%	?
CC(C)c1c(O)c(-c2cc3c(c(C(C)C)c2O)CCC2C(C)(C)CCC[C@@]32C)cc2c1CCC1C(C)(C)CCC[C@@]21C (stereo not given in full)	nt	0.8%[2.33 µM]	nt	nt	nt
COc1cccc(-c2nnc3n2N=C(c2c(OC)cccc2OC)CS3)c1	nt	nt	nt	-18.6%	nt
Cc1cc(CNC(=O)CC2C(=O)NCCN2Cc2ccc(-c3ccccc3)cc2)nn1C (stereo not given)	38.8%	-23.2%	7.7%	-13.3%	-37.5%
COc1ccc(N2CCN(C(CNS(=O)(=O)c3ccccc3)c3ccccc3)CC2)cc1 (stereo not given)	?	14.1µM*	26.3%	15.8µM*	25.1µM*
CCCN(CCC)CC(O)Cn1cc(/C=C/C(=O)c2ccc(OC)cc2)c2ccccc21 (stereo not given)	-19.3%	-45.2%[59 µM]	-5.3%	44.7µM*	?
COc1ccc(C(=O)Nc2cccc(OC(=O)c3ccco3)c2)cc1	-9.6%	50.1µM*	15.6%	-13.8%	13.2%
CCCCNc1nc(CC(C)=O)ns1	28.4%	-19.0%	-12.1%	-14.4%	3.1%
Cc1ccc2nc(/C(C#N)=C/c3ccc(O)c(O)c3)[nH]c2c1	?	8.91µM*	?	15.8µM*	7.94µM*
CCOC(=O)CSc1nc(N)c2c3c(sc2n1)CCCC3	21.8%	70.8µM*	-3.2%	1.3%	9.1%
O=C(CCCN1C(=O)/C(=C\c2cccs2)SC1=S)Nc1cc([N+](=O)[O-])ccc1O	-0.3%	-17.2%	17.7%	-18.2%	?
O=[N+]([O-])c1cc([N+](=O)[O-])c(Oc2cccc(Cl)c2Cl)cc1NN1CCCCC1	-18.0%	?	6.5%	?	?
O=C(O)c1ccc(/C=N/N2CCN(C3c4ccccc4-c4ccccc43)CC2)cc1	-5.1%	nt	-1.8%	-15.4%[11.4 µM]	44.7µM*
CN1CCN(/N=C/c2ccc(Cl)c(Cl)c2)CC1	-10.9%	?	8.0%	?	?
